Among the test systems are SR leukemia; OVCAR-8 ovarian; OVCAR-5 ovarian; OVCAR-4 ovarian; SK-OV-3 ovarian; IGROV1 ovarian; OVCAR-3 ovarian; NCI/ADR-RES ovarian; HS 578T breast; RPMI-8226 leukemia.
Holding throughout (assay): NCI-60 one-dose screen, 48 h (100 = growth as untreated, 0 = no growth, -100 = all killed)
Holding throughout (conditions): 10 µM unless noted

About 83,000 compounds went through this panel and 20% of them were active in at least one assay; those are over-represented in the sample as a whole.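 96-well plates, one dose, 48 hours. Percent growth reported; active if below 10.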 Unmarked numbers belong to inactive results. The source made the active and inactive calls.

On to `CS(=O)(=O)N1CCN(Cc2cc3nc(-c4cccc5[nH]ncc45)nc(N4CCOCC4)c3s2)CC1` (tested in a mixture with another compound), for which the growth with SR leukemia was 23.2%; in the experiment with OVCAR-8 ovarian, 26.1%; with OVCAR-5 ovarian it was 21.5%; in the experiment on OVCAR-4 ovarian it was 39.7%; in the experiment with SK-OV-3 ovarian, -25.6% (active); with IGROV1 ovarian, -30.2% (active). The growth in the experiment on OVCAR-3 ovarian is 12.4%; with NCI/ADR-RES ovarian, 29.6%.

Take `COP(=O)(OC)C(c1ccc(O)cc1)(c1ccc(O)cc1)c1ccc(O)cc1`: the growth with SR leukemia was 93.4%; in the experiment on OVCAR-8 ovarian, 97.2%; in the experiment on OVCAR-5 ovarian, 124%; with OVCAR-4 ovarian, 99.3%; in the experiment with SK-OV-3 ovarian it was 122%; in the experiment with IGROV1 ovarian, 11.3%. The growth in the experiment with OVCAR-3 ovarian is 81.3%; in the experiment on HS 578T breast, 98.8%; with NCI/ADR-RES ovarian it was 92.3%.

For the molecule `COc1ccc2c3c(ccc2c1)C(=O)/C(=C\O)CC3`, the growth in the experiment on SR leukemia is 94.6%; with OVCAR-8 ovarian it was 97.4%; in the experiment on OVCAR-5 ovarian, 107%; in the experiment on OVCAR-4 ovarian, 100%; in the experiment on SK-OV-3 ovarian it was 91.6%; in the experiment on IGROV1 ovarian it was 111%. The growth was 99.6% in the experiment on OVCAR-3 ovarian and 96.3% in the experiment on NCI/ADR-RES ovarian.

Turning to `Nc1ccccc1-c1ccn[nH]1`, the growth in the experiment on SR leukemia was 99.7%; in the experiment on OVCAR-8 ovarian it was 103%; in the experiment with OVCAR-5 ovarian, 83%; in the experiment with OVCAR-4 ovarian it was 94.7%; with SK-OV-3 ovarian it was 92.1%; with IGROV1 ovarian it was 84.2%. The growth in the experiment with OVCAR-3 ovarian is 91.6%; in the experiment on HS 578T breast, 100%; with NCI/ADR-RES ovarian, 105%.

`COc1cccc(N2CCN(c3cccc(C)n3)CC2)c1`: the growth in the experiment with RPMI-8226 leukemia was 115%; in the experiment on OVCAR-8 ovarian, 87.1%; in the experiment on OVCAR-5 ovarian it was 96.5%; with OVCAR-4 ovarian it was 116%; in the experiment with SK-OV-3 ovarian, 107%; with IGROV1 ovarian, -11.8% (active). The values for the growth in the experiment with OVCAR-3 ovarian, with HS 578T breast and with NCI/ADR-RES ovarian were 87.5%, 100% and 95.5%, respectively.

As to `CCOC(=O)N1CCC(N=C2CSc3nnc(-c4cc(C(F)(F)F)cc(C(F)(F)F)c4)n3N2)CC1`, the growth in the experiment on RPMI-8226 leukemia was 29%; with OVCAR-8 ovarian it was 22.2%; in the experiment on OVCAR-5 ovarian, 25.6%; with OVCAR-4 ovarian, 25.1%; in the experiment with SK-OV-3 ovarian, 41.4%; in the experiment on IGROV1 ovarian, 44.1%. Moreover, the growth in the experiment with OVCAR-3 ovarian was 28.5%; with HS 578T breast, 21.5%; in the experiment on NCI/ADR-RES ovarian, 14.1%.

Regarding `CCOc1cc(/C=C/C(=O)C(C(=O)/C=C/c2ccc(OC(=O)CNc3nnc(C)s3)c(OCC)c2)C(=O)CNc2nnc(C)s2)ccc1OC(=O)CNc1nnc(C)s1`, the growth was -68.3% (active) in the experiment on RPMI-8226 leukemia; 2.17% (active) with OVCAR-8 ovarian; -11.7% (active) in the experiment with OVCAR-5 ovarian; 23.1% with OVCAR-4 ovarian; 43.6% in the experiment on SK-OV-3 ovarian; -53.7% (active) in the experiment with IGROV1 ovarian. Also, the growth with OVCAR-3 ovarian is 11.3%; in the experiment with HS 578T breast it was 10.1%; in the experiment on NCI/ADR-RES ovarian it was 7.78% (active).

On to `O=C(/C=C/c1cccc(O)c1)c1cccc(-n2cc(-c3ccccc3)[nH]c2=O)c1`, for which the growth is -45.4% (active) with RPMI-8226 leukemia; 9.12% (active) in the experiment with OVCAR-8 ovarian; -9.18% (active) in the experiment with OVCAR-5 ovarian; 20.2% with OVCAR-4 ovarian; 106% with SK-OV-3 ovarian; -30.5% (active) with IGROV1 ovarian. Also, the values for the growth in the experiment on OVCAR-3 ovarian, in the experiment on HS 578T breast and in the experiment with NCI/ADR-RES ovarian were -28% (active), 46% and 3.96% (active), respectively.

On to `COc1ccc2c(c1)sc1nc(-c3ccc(N(C)C)cc3)cn12`, for which the growth was 33% with RPMI-8226 leukemia; 95.2% with OVCAR-8 ovarian; 98.8% with OVCAR-5 ovarian; 97.8% in the experiment on OVCAR-4 ovarian; 82.6% with SK-OV-3 ovarian; 15.8% with IGROV1 ovarian. For the same molecule, the growth in the experiment on OVCAR-3 ovarian is 88.5%; with HS 578T breast it was 122%.

Consider `CN(C)c1ccc(-n2nc3ccccc3n2)cc1`, for which the growth in the experiment with RPMI-8226 leukemia is 357%; with OVCAR-8 ovarian, 97.3%; in the experiment on OVCAR-5 ovarian, 80.3%; in the experiment with OVCAR-4 ovarian, 115%; with SK-OV-3 ovarian, 113%; in the experiment with IGROV1 ovarian, -38.5% (active). Also, the growth in the experiment on OVCAR-3 ovarian is 93.7%; with HS 578T breast it was 96.4%; in the experiment with NCI/ADR-RES ovarian, 106%.

As for `COc1ccc(/C=C2\CCc3ccccc3C2=O)cc1`, the growth in the experiment with RPMI-8226 leukemia is 82.1%; in the experiment with OVCAR-8 ovarian it was 90%; in the experiment with OVCAR-5 ovarian it was 109%; with OVCAR-4 ovarian, 89.6%; with SK-OV-3 ovarian it was 102%; in the experiment with IGROV1 ovarian, 81.8%. The growth was 89.6% in the experiment on OVCAR-3 ovarian, 97.3% in the experiment with HS 578T breast and 60.5% in the experiment with NCI/ADR-RES ovarian.

As to `COc1cc(/C=C/C(=O)c2c(C)n([O-])c3ccccc3[n+]2=O)cc(OC)c1OC`, the growth in the experiment on RPMI-8226 leukemia was 9.32% (active); in the experiment with OVCAR-8 ovarian it was 30.6%; in the experiment on OVCAR-5 ovarian it was 80.6%; with OVCAR-4 ovarian, 46.9%; in the experiment with SK-OV-3 ovarian, 58.3%; in the experiment on IGROV1 ovarian, -15.8% (active). In addition, the growth was 59.2% with OVCAR-3 ovarian, 43.2% in the experiment with HS 578T breast and 43.4% in the experiment on NCI/ADR-RES ovarian.

With `COc1cc(/C=C/C(=O)C(C(=O)/C=C/c2ccc(OC(=O)CCNc3nnc(C)s3)c(OC)c2)C(=O)CCNc2nnc(C)s2)ccc1OC(=O)CCNc1nnc(C)s1`, the growth was -75.2% (active) with RPMI-8226 leukemia; 7.54% (active) in the experiment on OVCAR-8 ovarian; 37.1% in the experiment with OVCAR-5 ovarian; 35.9% with OVCAR-4 ovarian; 45.4% with SK-OV-3 ovarian; -37.6% (active) in the experiment with IGROV1 ovarian. For the same molecule, the growth in the experiment with OVCAR-3 ovarian was 2.15% (active); in the experiment with HS 578T breast, 18.2%; with NCI/ADR-RES ovarian it was 31.8%.

Turning to `BrC1CC(Br)c2c1c1c(c3c2C(Br)CC3Br)C(Br)CC1Br` (configuration not stated), the growth in the experiment on RPMI-8226 leukemia is 92.9%; in the experiment with OVCAR-8 ovarian, 85.2%; in the experiment on OVCAR-5 ovarian, 99.2%; in the experiment on OVCAR-4 ovarian, 106%; in the experiment on SK-OV-3 ovarian, 102%; with IGROV1 ovarian, -20.2% (active). Also, the growth is 150% in the experiment on OVCAR-3 ovarian, 93.6% with HS 578T breast and 91% with NCI/ADR-RES ovarian.

Take `O=C1/C(=C/c2ccccc2Cl)CCc2ccccc21`: the growth with RPMI-8226 leukemia was 95.4%; with OVCAR-8 ovarian it was 96.7%; in the experiment with OVCAR-5 ovarian, 109%; with OVCAR-4 ovarian, 110%; with SK-OV-3 ovarian, 116%; with IGROV1 ovarian, 97.3%. The growth was 112% in the experiment on OVCAR-3 ovarian, 99.1% in the experiment on HS 578T breast and 102% in the experiment with NCI/ADR-RES ovarian.

The values above are taken from PubChem BioAssay (NCI).
